Laboratory results: the supplement of paper PMC9694430

Columns and labels:
Assay in all cases: thermal shift delta Tm vs DMSO control; higher = stronger stabilization (binding)
Conditions in all cases: 12.5 µM; protein concentration 2 µM
[1] = test system: LOC_OS02G45750-cb003
Procedure, shortened: (§1)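 Compounds dissolved in DMSO were added to purified rice kinase domain constructs, which had been expressed in E. coli, for differential scanning fluorimetry. Each well held 19.5 μl of 2 μM kinase in 100 mM potassium phosphate pH 7.5, 150 mM NaCl, 10% glycerol and 5 × SYPRO Orange. Fluorescence was followed from 25°C to 95°C at a rate of 0.05°C/s. Shifts in Boltzmann-fitted melting temperature are triplicate means relative to DMSO-only protein.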

[2] = test system: LOC_OS02G54510-cb004
Procedure, shortened: as §1

[3] = test system: LOC_OS03G04050-cb001
Procedure, shortened: as §1

[4] = test system: LOC_OS03G12390-cb001
Procedure, shortened: as §1

[5] = test system: LOC_OS03G27990-cb004
Procedure, shortened: as §1

[6] = test system: LOC_OS03G50450-cb001
Procedure, shortened: as §1

[7] = test system: LOC_OS03G50810-cb003
Procedure, shortened: as §1

[8] = test system: LOC_OS04G35114-cb001
Procedure, shortened: as §1

[9] = test system: T1, LOC_OS04G38480-cb003
T1 sequence (whole entry): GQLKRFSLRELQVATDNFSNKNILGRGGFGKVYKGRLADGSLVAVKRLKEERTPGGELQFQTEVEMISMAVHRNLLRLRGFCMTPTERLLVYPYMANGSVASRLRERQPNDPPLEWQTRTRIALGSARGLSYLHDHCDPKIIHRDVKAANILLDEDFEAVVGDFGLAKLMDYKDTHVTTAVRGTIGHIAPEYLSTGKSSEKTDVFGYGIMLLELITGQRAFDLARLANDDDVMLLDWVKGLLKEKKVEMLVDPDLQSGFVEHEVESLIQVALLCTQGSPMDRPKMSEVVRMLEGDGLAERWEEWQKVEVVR
Procedure, shortened: as §1

[10] = test system: T2, LOC_OS04G41100-cb001
T2 sequence (whole entry): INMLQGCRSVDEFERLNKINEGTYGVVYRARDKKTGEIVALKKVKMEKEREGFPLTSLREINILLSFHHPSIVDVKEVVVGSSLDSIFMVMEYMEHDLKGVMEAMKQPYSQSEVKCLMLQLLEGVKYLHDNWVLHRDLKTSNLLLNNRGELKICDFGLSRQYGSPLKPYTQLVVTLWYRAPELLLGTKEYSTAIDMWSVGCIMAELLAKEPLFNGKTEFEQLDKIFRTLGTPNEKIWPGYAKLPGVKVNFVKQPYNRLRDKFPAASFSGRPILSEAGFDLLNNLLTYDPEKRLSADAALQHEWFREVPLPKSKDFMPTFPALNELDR
Procedure, shortened: as §1

[11] = test system: LOC_OS04G57630-cb004
Procedure, shortened: as §1

[12] = test system: LOC_OS05G07850-cb002
Procedure, shortened: as §1

[13] = test system: LOC_OS05G16824-cb004
Procedure, shortened: as §1

[14] = test system: LOC_OS05G28520-cb001
Procedure, shortened: as §1

[15] = test system: LOC_OS05G30820-cb001
Procedure, shortened: as §1

[16] = test system: LOC_OS05G43570-cb004
Procedure, shortened: as §1

[17] = test system: LOC_OS06G16330-cb003
Sequence of LOC_OS06G16330-cb003 (as listed by the source): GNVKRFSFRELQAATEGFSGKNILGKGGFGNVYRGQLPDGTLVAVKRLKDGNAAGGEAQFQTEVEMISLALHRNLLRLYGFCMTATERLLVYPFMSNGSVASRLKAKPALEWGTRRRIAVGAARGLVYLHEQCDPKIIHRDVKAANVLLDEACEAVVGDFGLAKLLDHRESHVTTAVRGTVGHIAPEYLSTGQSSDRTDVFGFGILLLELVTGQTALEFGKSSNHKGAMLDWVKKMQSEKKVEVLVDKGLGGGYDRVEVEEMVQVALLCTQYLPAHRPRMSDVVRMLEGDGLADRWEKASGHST
Procedure, shortened: as §1

[18] = test system: T3, LOC_OS06G22820-cb001
T3 sequence (whole entry): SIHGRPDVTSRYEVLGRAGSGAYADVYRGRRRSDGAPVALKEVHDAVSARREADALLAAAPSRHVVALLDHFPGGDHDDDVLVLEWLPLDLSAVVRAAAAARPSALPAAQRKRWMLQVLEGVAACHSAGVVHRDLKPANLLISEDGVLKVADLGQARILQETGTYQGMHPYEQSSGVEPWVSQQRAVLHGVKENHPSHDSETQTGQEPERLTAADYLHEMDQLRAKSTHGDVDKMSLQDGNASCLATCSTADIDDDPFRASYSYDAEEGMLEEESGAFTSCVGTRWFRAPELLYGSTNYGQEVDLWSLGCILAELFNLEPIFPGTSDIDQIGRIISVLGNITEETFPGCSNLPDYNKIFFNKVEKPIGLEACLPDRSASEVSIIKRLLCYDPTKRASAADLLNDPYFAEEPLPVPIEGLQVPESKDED
Procedure, shortened: as §1

[19] = test system: LOC_OS07G06570-cb004
Procedure, shortened: as §1

[20] = test system: LOC_OS07G07230-cb001
Procedure, shortened: as §1

CCn1c2ccccc2c2cc(Nc3ccnc(NCCCN4CCOCC4)n3)ccc21
thermal shift delta Tm [1]: 0.77 °C | thermal shift delta Tm [2]: 0.13 °C | thermal shift delta Tm [3]: 0.05 °C | thermal shift delta Tm [4]: -0.48 °C | thermal shift delta Tm [5]: 0.11 °C | thermal shift delta Tm [6]: 0.22 °C | thermal shift delta Tm [7]: 0.04 °C | thermal shift delta Tm [8]: 1.09 °C | thermal shift delta Tm [9]: 1.71 °C | thermal shift delta Tm [10]: 0.46 °C | thermal shift delta Tm [11]: 0.23 °C | thermal shift delta Tm [12]: 3.68 °C | thermal shift delta Tm [13]: -1.41 °C | thermal shift delta Tm [14]: 0.55 °C | thermal shift delta Tm [15]: 0.41 °C | thermal shift delta Tm [16]: 0.2 °C | thermal shift delta Tm [17]: 0.02 °C | thermal shift delta Tm [18]: 0.32 °C | thermal shift delta Tm [19]: 1.17 °C | thermal shift delta Tm [20]: 0.72 °C

NCC(=O)Nc1ccc(-n2nc(C(F)(F)F)cc2-c2ccc3c(ccc4ccccc43)c2)cc1
thermal shift delta Tm [1]: -0.16 °C | thermal shift delta Tm [2]: -0.91 °C | thermal shift delta Tm [3]: 0.64 °C | thermal shift delta Tm [4]: 0.8 °C | thermal shift delta Tm [5]: -0.15 °C | thermal shift delta Tm [6]: 0.36 °C | thermal shift delta Tm [7]: 0.37 °C | thermal shift delta Tm [8]: -0.57 °C | thermal shift delta Tm [9]: 1.25 °C | thermal shift delta Tm [10]: 0.65 °C | thermal shift delta Tm [11]: -0.2 °C | thermal shift delta Tm [12]: 1.75 °C | thermal shift delta Tm [13]: 1.88 °C | thermal shift delta Tm [14]: 0.25 °C | thermal shift delta Tm [15]: -0.08 °C | thermal shift delta Tm [16]: 0.27 °C | thermal shift delta Tm [17]: 0.39 °C | thermal shift delta Tm [18]: 0.4 °C | thermal shift delta Tm [19]: 0.5 °C | thermal shift delta Tm [20]: 0.18 °C

Cc1cccc(CC(=O)N2CCc3c2ccc(-c2cn(C)c4ncnc(N)c24)c3F)n1
thermal shift delta Tm [1]: 1.87 °C | thermal shift delta Tm [2]: 0.61 °C | thermal shift delta Tm [3]: 0.63 °C | thermal shift delta Tm [4]: 0.44 °C | thermal shift delta Tm [5]: 0.12 °C | thermal shift delta Tm [6]: 0.29 °C | thermal shift delta Tm [7]: 0.3 °C | thermal shift delta Tm [8]: 0.7 °C | thermal shift delta Tm [9]: 3.73 °C | thermal shift delta Tm [10]: 0.27 °C | thermal shift delta Tm [11]: 1.09 °C | thermal shift delta Tm [12]: 2.24 °C | thermal shift delta Tm [13]: 0.43 °C | thermal shift delta Tm [14]: 0.62 °C | thermal shift delta Tm [15]: 0.47 °C | thermal shift delta Tm [16]: 0.42 °C | thermal shift delta Tm [17]: 1.13 °C | thermal shift delta Tm [18]: 0.75 °C | thermal shift delta Tm [19]: 1.03 °C | thermal shift delta Tm [20]: 1.75 °C
